This is an account of results in PubChem BioAssay AID504332 (National Center for Advancing Translational Sciences (NCATS), 2011).

SMILES strings stand for the structures. Out of some 350,000 compounds screened, about 31,000 (8.9%) were called active. Where a call stands in place of a potency, no number is given. Another 15% or so got no clear call; they are omitted. Only a selection was taken, and actives are over-represented in it overall. A number with no mark means an inactive call. Calls come from the whole dose curve; as a rule, active = well fitted inhibition curve with a large enough effect; inconclusive = small, poorly fitted or top-dose-only effect; inactive = no such curve, though single readings can be large or run the other way.
Potency is the fitted concentration of half-maximal effect.

Histone-lysine N-methyltransferase EHMT2 (Homo sapiens), sequence (Q96KQ7 913-1193 limits assumed): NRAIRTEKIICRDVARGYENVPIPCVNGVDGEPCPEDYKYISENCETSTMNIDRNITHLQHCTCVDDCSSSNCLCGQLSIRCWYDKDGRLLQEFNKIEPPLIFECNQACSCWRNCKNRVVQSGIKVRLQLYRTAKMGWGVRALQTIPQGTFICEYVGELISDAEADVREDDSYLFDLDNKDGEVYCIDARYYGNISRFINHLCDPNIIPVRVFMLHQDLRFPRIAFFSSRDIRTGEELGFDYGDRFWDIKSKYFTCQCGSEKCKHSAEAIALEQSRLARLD

This experiment concerns the target Histone-lysine N-methyltransferase EHMT2 (Homo sapiens) (UniProt Q96KQ7). Description: qHTS Assay for Inhibitors of Histone Lysine Methyltransferase G9a. Note: nearly all actives have a fitted effect of over 75% in size. The following applies: G9a H3K9 monomethylation, AlphaScreen, 2 h; series mostly up to 59 µM. The method, boiled down: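 Using a bead-based AlphaScreen, monomethylated H3K9 product from 2 h room-temperature reactions (G9a 20 nM, peptide 500 nM, SAM 20 uM) was detected with 0.5 ug/mL rabbit anti-H3K9me1 antibody.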
With `COc1ccc(N2C(=O)C3CCCN3C2c2cccs2)cc1` (stereo unspecified), the activity, negative = inhibition was 14.2% [at 102 µM]. With `CCS(=O)(=O)c1cc([N+](=O)[O-])c(Sc2ccccc2N)s1`, the Potency was 1.12 µM (active).

For `CCOC(=O)c1c(S(=O)(=O)NCC(=O)Nc2ccc(Cl)c(C(F)(F)F)c2)c(C)n(C)c1C`, the Potency result was “inactive”.

As for `CC(C)CNC(=O)COC(=O)/C=C/c1ccco1`, the Potency entry was “inactive”. The same measure, in the same setting: the value for `Cc1ccc(OCCCCN2CCCCC2)c(Br)c1` was 11.2 µM (active); that for `CCN1C(=O)c2ccccc2S(=O)c2ccc(C(=O)NCc3ccc(F)cc3)cc21` (stereo unspecified) was “inactive”. For the compound `COc1ccc(C)cc1NC(=O)CSc1nnc2ccc(-c3ccccn3)nn12`, the activity, negative = inhibition is 2.04% [at 0.501 µM]. Same read-out and setting: the value for `Cc1nc2ccc(NC(=O)N3CCC(c4ccccc4)C3)cc2nc1C` (stereo unspecified) was 12.3% [at 12.7 µM].

As to `O=C(NCC(=O)N(CC1CCCO1)C(C(=O)NC1CCCCC1)c1ccccc1)c1ccco1` (stereo unspecified), the Potency entry is “inactive”. With `Cc1cccc(C)c1NC(=O)COC(=O)c1ccccc1O`, the Potency entry was “inactive”. Take `Cc1nn(-c2nc(-c3ccccc3)cc(C(F)(F)F)n2)c(C)c1Cl`: the Potency result was “inactive”. Same read-out and setting: the value for `CC(C)OC(=O)CN1CCN(c2ccc(Cl)cc2)CC1` was “inactive”; that for `Cn1c(=O)c(C(=O)O)nn(-c2ccccc2)c1=O` was “inactive”.

In the case of `Cc1ccc(C2(C)NC(=O)N(CC(=O)Nc3ccccc3C(=O)N3CCCCC3)C2=O)cc1` (stereo unspecified), the Potency entry is “inactive”. On the same count and under the same terms, the same measure for `CCCc1nn2c(=O)cc(COC(=O)c3ccc(NC(=O)C(C)Oc4ccccc4)cc3)nc2s1` (stereo unspecified): “inactive”.

With `COc1c(Cl)cc(C(=O)N(Cc2ccccc2F)C2CCS(=O)(=O)C2)cc1Cl` (stereo unspecified), the Potency entry was “inactive”. Regarding `CC(C)(C)OC(=O)N1CCC(c2c(C(=O)NCc3ccccn3)cnn2-c2ccc(F)cc2)CC1`, the Potency result is “inactive”. The same measure, in the same setting: the value for `Cc1ccc(Cn2c(=O)n(Cc3nc(-c4ccccc4)no3)c(=O)c3cc4c(cc32)OCO4)cc1` was “inactive”; that for `CCNC(=S)NNC(=O)c1ccc2ncccc2c1` was “inactive”; that for `CCOc1ccc(NC(=O)CN(C)C(=O)c2c(C)noc2C)cc1OCC` was “inactive”. With `Nc1ncc(CN2CCCC(C(=O)Nc3ccc(-c4ccco4)cc3)C2)cn1` (stereo unspecified), the Potency is 50.1 µM (active). Consider `O=C1CCCc2cc(S(=O)(=O)N3CCCC(C(=O)NCc4ccccc4)C3)ccc2N1` (stereo unspecified), for which the Potency entry was “inactive”. Still for that read-out and setting: the same measure for `CC(Oc1ccccc1)C(=O)Nc1oc(-c2ccco2)c(-c2ccco2)c1C#N` (stereo unspecified): 28.2 µM (active); for `CCOC(=O)c1c(C)oc2nc(C)nc(N3CCN(c4ccc(OC)cc4)CC3)c12`: 12.6 µM (active); for `COc1ccc(C)cc1N(C)C(=O)c1c(C)oc2ncnc(N3CCOCC3)c12`: “inactive”. Consider `CCCCN(CC)C(=O)c1c[nH]c2ccc(S(=O)(=O)Nc3cccc(OC)c3)cc2c1=O`, for which the Potency entry is “inactive”. On the same count and under the same terms, the value for `Cc1cc(C)c2[nH]c(=O)c(CN(Cc3ccccc3)C(=S)NCCCN(C)C)cc2c1` was “inactive”. Same read-out and setting: the same measure for `O=C(Nc1cc2c3c(c1)CC(=O)N3CCC2)c1ccccc1F`: “inactive”; for `Cc1cc(C)cc(OCC(=O)Nc2c(C(=O)c3ccccc3)oc3ccccc23)c1`: “inactive”. `Oc1ccccc1-c1cc(-c2ccc(Cl)cc2)n[nH]1`: the activity, negative = inhibition is -5.84% [at 102 µM]. On the same count and under the same terms, the same measure for `COc1cc(NC(=O)c2ccc(-c3csc(C)n3)cc2)c(OC)cc1Cl`: -6.85% [at 102 µM]. As for `Cc1ccc(-c2cn3cc(C)ccc3n2)cc1`, the Potency entry was “inactive”. On the same count and under the same terms, the value for `O=C(CSc1nnc(Nc2ccccc2)s1)Nc1cccnc1Cl` was “inactive”; that for `O=C(CN1CCSCC1)N/N=C/c1ccc(F)cc1F` was 15.8 µM (active); that for `COc1ccc(-c2cn3nc(N4CCCC(C(=O)NCCCOC(C)C)C4)sc3n2)cc1` (stereo unspecified) was “inactive”. Same read-out and setting: the value for `CCCN(C(=O)Cn1cc(S(=O)(=O)N2CCN(c3ccccc3F)CC2)c2ccccc2c1=O)c1cccc(C)c1` was “inactive”.

For `COc1ccc(N2CCN(S(=O)(=O)CCNC(=O)C34CC5CC(CC(C5)C3)C4)CC2)cc1`, the Potency was 44.7 µM (active). Turning to `Cc1ccc(CN2COc3cc(C)c4c(oc(=O)c5ccccc54)c3C2)cc1`, the Potency was 12.6 µM (active).

As for `Cc1ccccc1-n1nc(C)c2c1N=C1C(Cl)=CC(Cl)=CN1C2c1ccc(C(=O)O)cc1` (stereo unspecified), the Potency is 25.1 µM (active). Same read-out and setting: the same measure for `O=C(Nc1ccc(F)cc1F)N1CCCN(CCOc2ccccc2)CC1`: “inactive”; for `O=C(O)CS/C(=C\c1ccc(F)cc1)c1nc2ccccc2s1`: “inactive”.

Consider `Cc1cccc(OCC(=O)N(Cc2ccc(C(C)C)cc2)Cc2ccco2)c1C`, for which the Potency result was “inactive”.

Turning to `C/C(=N\NC(=O)c1ccoc1C)c1ccccc1O`, the activity, negative = inhibition was 11.6% [at 102 µM].

For the compound `O=C(Cc1ccccc1)Nc1ccc(C(=O)Nc2ccccc2C(=O)O)cc1`, the activity, negative = inhibition was 21.8% [at 102 µM]. For `O=C(O)c1ccc(Cn2c(SCc3ccc(F)cc3)nc3ccncc32)cc1`, the Potency entry was “inactive”. The same measure, in the same setting: the value for `Cc1ccc2oc3c(c(=O)c2c1)C(c1ccc(O)cc1)N(Cc1ccc2c(c1)OCO2)C3=O` (stereo unspecified) was “inactive”. For the compound `O=[N+]([O-])c1cc([N+](=O)[O-])c(Oc2cc(F)cc(F)c2F)cc1NN1CCCCC1`, the Potency is 15.8 µM (active). For the compound `Cn1c(SCc2ccc(F)cc2)nnc1-c1ccncc1`, the Potency entry was “inactive”. The same measure, in the same setting: the value for `O=C(CSc1nc2ccc(Nc3nc(N4CCOCC4)nc(N4CCOCC4)n3)cc2s1)NCc1ccco1` was “inactive”. On to `Cc1ccccc1C(=O)NC(=S)Nc1ccc(N2CCN(C(=O)c3ccccc3)CC2)cc1`, for which the activity, negative = inhibition is -1.64% [at 102 µM]. Take `CCCn1c(N)c(N(CCOC)C(=O)C2CCCC2)c(=O)[nH]c1=O`: the activity, negative = inhibition was 15% [at 2.33 µM]. Consider `Cc1cccc(OCCC(=O)Nc2cc(S(=O)(=O)N3CCCCC3)ccc2N2CCOCC2)c1`, for which the Potency entry was “inactive”.

Consider `COCCNC(=O)c1ccc2c(c1)N(Cc1cccc(Cl)c1)C(=O)c1ccccc1S2(=O)=O`, for which the Potency entry was “inactive”. Turning to `CCOC(=O)c1ccc(NC(=O)c2c(NCc3cccc(OC)c3)sc3c2CCC3)cc1`, the Potency was 7.94 µM (active). Turning to `CCOC(=O)c1c(NC(=O)CSc2nnc(CNc3ccc(C)cc3C)o2)sc(C)c1C`, the Potency entry was “inactive”. On the same count and under the same terms, the value for `Cn1c(Nc2ccccc2)cc(=O)n(C)c1=O` was “inactive”.
